Data taken from PubChem BioAssay (Tox21).
Records with an inconclusive call do not appear. The source made the active and inactive calls. The call rests on the fitted dose curve; in most records, active means well fitted activation curve with a large enough effect in the signal ratio in the repeat runs, with a control signal flat (not every such curve was filed as active); inconclusive means weak or mixed curves; inactive means flat fitted curve, though single readings scatter; the % refers to the signal ratio.

assay: qHTS assay for small molecule activators of the heat shock response signaling pathway (AID 743210); details: HeLa HSE-bla reporter, beta-lactamase ratio, 5 h; series mostly up to 62.6 µM
Description: U.S. Tox21 Program National Center for Advancing Translational Sciences [NCATS] NIH Chemical Genomics Center [NCGC] U.S. Environmental Protection Agency [EPA] National Institutes of Environmental Health Sciences [NIEHS] National Toxicology Program [NTP] U.S. Food and Drug Administration [FDA] Tox21 Assay Overview: Various chemicals, environmental and physiological stress conditions may lead to the activation of heat shock response/ unfolded protein response (HSR/UPR). There are three heat shock transcription factors (HSFs) (HSF-1, -2, and -4) mediating transcriptional regulation of the human HSR. To identify the compounds that activate HSR signaling, HSE-bla HeLa cell line (Invitrogen, Carlsbad, CA, USA) containing a beta-lactamase reporter gene under the control of the heat shock response elements was used to screen the Tox21 10K compound library.
Tox21 Assay Protocol Summary: The CellSensor HSE-bla HeLa cells (Invitrogen, Carlsbad, CA, USA) were dispensed at 1500 cells/6uL/well into 1536-well black wall/clear bottom plates using a Multidrop combi (Thermo Fisher Scientific, Waltham, MA) dispenser. After the assay plates were incubated at 37 C and 5% CO2 overnight, 23 nL of compounds dissolved in DMSO, positive controls or DMSO only was transferred to the assay plate by a Pintool station (Kalypsys, San Diego, CA). The plates were incubated at 37 C for 5 h. After 1 uL of LiveBLAzerTM B/G FRET substrate was added using a Flying Reagent Dispenser (Beckman Coulter, Indianapolis, IN, USA), the plates were incubated at room temperature for 2.5 h, and fluorescence intensity was measured by an Envision plate reader (PerkinElmer, Shelton, CT).

| Compound | outcome |
| --- | --- |
| Cc1ccc2ncccc2c1 | inactive |
| NCCN1CCNCC1 | inactive |
| O=C(O)/C=C/C(=O)O | inactive |
| CCCCCCO | inactive |
| OC1C(O)C(O)C(O)C(O)C1O (stereo not given) | inactive |
| CCO[Si](CCCN)(OCC)OCC | inactive |
| CC(C)=CCl | inactive |
| O=c1[nH]cnc2[nH]ncc12 | inactive |
| CC1(C)S[C@@H]2[C@H](NC(=O)COc3ccccc3)C(=O)N2[C@H]1C(=O)O | inactive |
| c1ccc2c(c1)Cc1ccccc1-2 | inactive |
| OCc1cccc(Oc2ccccc2)c1 | inactive |
| CCO[Si](CCC#N)(OCC)OCC | inactive |
| C[Si]1(C)O[Si](C)(C)O[Si](C)(C)O[Si](C)(C)O1 | inactive |
| CCCCCCCCCCO | inactive |
| C=CCc1ccc(OC)c(OC)c1 | inactive |
| CNC(=O)Oc1ccc2c(c1)[C@]1(C)CCN(C)[C@@H]1N2C | inactive |
| CC(=O)c1ccc(O)cc1 | inactive |
| CC(CCO)CC(C)(C)C (stereo not given) | inactive |
| CSc1ccc(Cl)cc1 | inactive |
| CCCCOC(=O)c1ccc(N)cc1 | inactive |

| Compound | outcome |
| --- | --- |
| O=[N+]([O-])c1ccc2nc[nH]c2c1 | inactive |
| CCCCCC(=O)O | inactive |
| Cc1ccc([N+](=O)[O-])cc1S(=O)(=O)O | inactive |
| CCCCCCCC=O | inactive |
| CN(C)CCOC(=O)COc1ccc(Cl)cc1 | inactive |
| C=C(C)C(=O)OCC(C)C | inactive |
| Cc1ccc(C(C)C)c(O)c1 | inactive |
| CC(C)(Oc1ccc(CCNC(=O)c2ccc(Cl)cc2)cc1)C(=O)O | inactive |
| C[C@]12CCC(=O)C=C1CC[C@@H]1[C@@H]2[C@@H](O)C[C@@]2(C)[C@H]1CC[C@]2(O)C(=O)CO | inactive |
| CCOC(=O)n1ccn(C)c1=S | inactive |
| O=C(O)CCCCCCCCC(=O)O | inactive |
| CC(C)(C)c1cc(Cc2cc(C(C)(C)C)c(O)c(C(C)(C)C)c2)cc(C(C)(C)C)c1O | inactive |
| NCCCCCCN | inactive |
| COc1ccc(CCC(C)=O)cc1 | inactive |
| N#Cc1ccccc1 | inactive |
| CC(=O)OCc1ccco1 | inactive |
| CC(=O)Oc1ccc(C)cc1 | inactive |
| CC(C)(C#N)c1cc(Cn2cncn2)cc(C(C)(C)C#N)c1 | inactive |
| O=C(OCC1CCC2OC2C1)C1CCC2OC2C1 (stereo not given) | inactive |
| COc1ccc(C)cc1N | inactive |
